Here are results for 21 molecules from PubChem BioAssay AID720551 (National Center for Advancing Translational Sciences (NCATS), 2013).

SMILES strings stand for the structures. Screen size: about 340,000 compounds; about 1,300 (0.38%) were called active. This is one part of a sample in which actives are shown more often than they occur. A number with no mark means an inactive call.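 Rule for the calls: active = maximum activity change below -70%; inconclusive = maximum activity change between -70% and -50%; inactive = maximum activity change above -50%.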
% is set by controls: 0 for no effect and ±100 for the full control effect.

Sequence of Voltage-gated inwardly rectifying potassium channel KCNH2 (Homo sapiens) (Q12809 whole entry, looked up): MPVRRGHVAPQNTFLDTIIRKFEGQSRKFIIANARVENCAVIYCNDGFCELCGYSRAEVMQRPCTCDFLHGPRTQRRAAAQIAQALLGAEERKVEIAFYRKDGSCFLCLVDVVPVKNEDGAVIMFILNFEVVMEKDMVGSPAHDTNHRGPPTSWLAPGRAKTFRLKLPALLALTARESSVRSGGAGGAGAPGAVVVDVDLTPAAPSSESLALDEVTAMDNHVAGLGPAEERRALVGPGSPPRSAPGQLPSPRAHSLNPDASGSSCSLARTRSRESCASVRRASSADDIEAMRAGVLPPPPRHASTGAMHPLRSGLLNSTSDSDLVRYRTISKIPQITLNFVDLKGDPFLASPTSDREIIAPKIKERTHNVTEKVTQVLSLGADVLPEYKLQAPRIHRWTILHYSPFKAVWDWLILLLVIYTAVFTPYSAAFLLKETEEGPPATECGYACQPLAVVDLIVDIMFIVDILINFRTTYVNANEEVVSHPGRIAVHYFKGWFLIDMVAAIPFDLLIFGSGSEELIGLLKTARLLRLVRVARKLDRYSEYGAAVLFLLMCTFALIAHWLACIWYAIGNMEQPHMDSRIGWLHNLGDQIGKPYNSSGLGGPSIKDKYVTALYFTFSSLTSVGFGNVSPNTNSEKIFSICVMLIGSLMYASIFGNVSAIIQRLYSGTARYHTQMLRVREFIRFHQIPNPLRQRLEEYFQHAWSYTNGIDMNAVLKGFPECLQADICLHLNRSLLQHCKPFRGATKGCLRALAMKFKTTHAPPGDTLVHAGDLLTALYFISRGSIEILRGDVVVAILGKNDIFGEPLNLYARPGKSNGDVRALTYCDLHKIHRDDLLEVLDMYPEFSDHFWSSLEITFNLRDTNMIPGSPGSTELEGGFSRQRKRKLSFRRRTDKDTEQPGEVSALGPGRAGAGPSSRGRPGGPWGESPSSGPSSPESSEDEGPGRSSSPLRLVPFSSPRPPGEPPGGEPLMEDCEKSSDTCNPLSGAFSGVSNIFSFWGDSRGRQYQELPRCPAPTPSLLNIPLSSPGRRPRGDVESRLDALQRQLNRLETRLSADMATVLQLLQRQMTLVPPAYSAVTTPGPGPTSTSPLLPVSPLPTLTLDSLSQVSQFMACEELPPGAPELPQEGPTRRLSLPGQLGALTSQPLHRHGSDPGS

The assay deals with Voltage-gated inwardly rectifying potassium channel KCNH2 (Homo sapiens) (UniProt Q12809). Nature of the assay: qHTS for Inhibitors of KCHN2 3.1: Wildtype qHTS. The following applies: U2OS, BacMam KCNH2, thallium flux FluxOr; at 1.84 µM; hits give low values. The method, boiled down:
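U2OS cells transduced with wild-type KCNH2 virus are loaded with FluxOr dye for 45 min, and thallium flux is measured in kinetic reads before and after stimulation buffer. Rate constants are normalized to DMSO controls.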
On the technique in general: In qHTS, concentration-response curves come from the screen itself.
As for `O=C(c1ccc(CS(=O)Cc2ccccc2Cl)o1)N1CCN(c2ccccc2)CC1` (stereo unspecified), the activity change is 7.11%.

For the molecule `C=CCNC(=O)c1sc(SC)cc1-c1ccc(Cl)cc1`, the activity change was -187% (active). Consider `O=C(NCc1ccccc1)C1CNCC(C(=O)NCc2ccccc2)C1` (stereo unspecified), for which the activity change was -19%. As for `C[C@@H]1CN([C@@H](C)CO)C(=O)CCCn2cc(nn2)CO[C@H]1CN(C)S(=O)(=O)c1ccc(-n2cccn2)cc1`, the activity change was -21.9%. For `CC1(C)Cc2cccc(OCC(=O)Nc3nccs3)c2O1`, the activity change was -0.616%. Regarding `COc1ccc(C(=O)NCCn2nc(C)cc2C)cc1OC1CCN(C(C)=O)CC1`, the activity change is 3.09%. Turning to `CN(C)C(CNC(=O)c1cccc(S(=O)(=O)N2CCc3ccccc3C2)c1)c1ccccc1` (stereo unspecified), the activity change was 19.3%. As for `CCOc1ccccc1NC(=S)N1CCN(c2cccc(C)c2C)CC1`, the activity change was -2.86%. The result for `Cc1nn(-c2ccccc2)c2c1C(=O)NC(=O)C(C)(C)C2` reads -0.0713%. Regarding `Nc1cc(C(=O)N2CCN(c3ccccc3Cl)CC2)ccc1N1CC2CC(C1)c1cccc(=O)n1C2` (stereo unspecified), the activity change is 6.37%.

For the molecule `COc1ccc(CCNC(=O)CN2C(=O)CCSc3ccccc32)c(OC)c1`, the activity change is -169% (active). As to `O=C(OCc1ccccc1)N1CCC2CC1c1cc(N3CCN(S(=O)(=O)c4cc(Cl)cc(Cl)c4)CC3)ccc12` (stereo unspecified), the activity change was 3.43%. In the case of `O=C(Nc1cccc(C(=O)O)c1)/C(=C\c1ccccc1)NC(=O)c1ccc(Br)o1` it was 9.44%. Consider `CCC(Oc1ccccc1)C(=O)OCC(=O)Nc1c(C)nn(-c2ccccc2)c1C` (stereo unspecified), for which the activity change was 0.17%. Turning to `O=C(CCN1CCN(C/C=C/c2ccccc2)CC1)Nc1ccccc1Cl`, the activity change is -76.7% (active). Turning to `O=C(COc1ccc(Br)cc1)OCC(=O)c1ccc[nH]1`, the activity change was -10.8%. The result for `Cc1nn(-c2ncccn2)c2c1C(=O)CC(C)(C)C2Br` (stereo unspecified) reads -151% (active); that for `Cc1cc2ccccn2c1C(=O)c1cccc(F)c1`, -0.532%. On to `CCN(CC)CCN(C(=O)c1ccc2c(c1)CCCC2)c1nc2c(OC)cccc2s1`, for which the activity change was -10.1%.

`COC(=O)C[C@H]1C[C@@H]2c3cc(NC(=O)Nc4ccccc4)ccc3O[C@@H]2[C@@H](CO)O1`: the activity change is -0.954%. As for `O=C(NCCOc1ccccc1)N1[C@H]2CC[C@@H]1C=C(c1ccc(F)cc1OCc1ccccc1)C2`, the activity change was 2.38%.
